# In publication PMC7862700, “An all-to-all approach to the identification of sequence-specific readers for epigenetic DNA modifications on cytosine”:
# Tests used:
# Assay in all cases: DAPPL (digital affinity profiling via proximity ligation, sequencing); 10 mM Tris-HCl pH 7.5, 50 mM NaCl, 1 mM DTT, 4% glycerol, room temperature, 30 min; GST-TFs on glutathione beads, 16-mer random dsDNA library, 0.1% formaldehyde crosslink after washing; high values mean tight binding
# [1] = molecular target: T1, ELK1 (Homo sapiens, UniProt P19419 1-428); conditions: protein: recombinant; tags: N-terminal GST; dsDNA, one strand shown
# T1 sequence: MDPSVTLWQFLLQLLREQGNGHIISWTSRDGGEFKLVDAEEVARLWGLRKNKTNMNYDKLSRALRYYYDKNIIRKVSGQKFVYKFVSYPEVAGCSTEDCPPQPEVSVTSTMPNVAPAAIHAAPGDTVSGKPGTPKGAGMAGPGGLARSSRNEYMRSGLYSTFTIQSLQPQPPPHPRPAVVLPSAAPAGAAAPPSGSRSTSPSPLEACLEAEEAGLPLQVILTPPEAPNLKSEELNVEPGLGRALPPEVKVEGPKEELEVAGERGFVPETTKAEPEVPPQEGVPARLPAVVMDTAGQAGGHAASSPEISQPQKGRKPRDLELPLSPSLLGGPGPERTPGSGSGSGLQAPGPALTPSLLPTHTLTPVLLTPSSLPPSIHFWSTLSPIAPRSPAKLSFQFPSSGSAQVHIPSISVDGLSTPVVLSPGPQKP
# How it was run: (§1)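 GST fusions of human transcription factors were expressed in yeast and captured with glutathione beads. Once given DNA barcodes and pooled alongside a tag-only sample, they were incubated for 30 min at room temperature with 200 nmole of a random double-stranded 16-mer DNA library in Tris/NaCl/DTT/glycerol buffer, then washed, crosslinked (0.1% formaldehyde), proximity-ligated, PCR-amplified and sequenced on an Illumina NextSeq500. The binding signal of each hexamer is its read frequency for a factor divided by its frequency for the tag-only sample.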
# [2] = molecular target: T2, GABPA (Homo sapiens, UniProt Q06546 1-454); conditions: protein: recombinant; tags: N-terminal GST; dsDNA, one strand shown
# T2 sequence: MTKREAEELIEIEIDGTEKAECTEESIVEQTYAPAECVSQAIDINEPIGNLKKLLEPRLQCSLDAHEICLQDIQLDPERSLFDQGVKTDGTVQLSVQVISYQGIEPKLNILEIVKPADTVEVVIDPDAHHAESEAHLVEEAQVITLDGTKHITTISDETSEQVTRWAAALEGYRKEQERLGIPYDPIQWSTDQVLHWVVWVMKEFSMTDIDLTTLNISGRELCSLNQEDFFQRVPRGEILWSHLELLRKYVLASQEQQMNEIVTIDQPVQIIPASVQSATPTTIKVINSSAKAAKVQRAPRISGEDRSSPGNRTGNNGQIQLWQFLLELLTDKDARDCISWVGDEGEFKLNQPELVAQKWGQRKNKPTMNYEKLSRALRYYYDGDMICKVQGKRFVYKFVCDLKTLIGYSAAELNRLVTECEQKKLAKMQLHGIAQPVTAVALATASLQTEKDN
# How it was run: as §1
# [3] = molecular target: T3, ERG (Homo sapiens, UniProt P11308 1-479); conditions: protein: recombinant; tags: N-terminal GST; dsDNA, one strand shown
# T3 sequence: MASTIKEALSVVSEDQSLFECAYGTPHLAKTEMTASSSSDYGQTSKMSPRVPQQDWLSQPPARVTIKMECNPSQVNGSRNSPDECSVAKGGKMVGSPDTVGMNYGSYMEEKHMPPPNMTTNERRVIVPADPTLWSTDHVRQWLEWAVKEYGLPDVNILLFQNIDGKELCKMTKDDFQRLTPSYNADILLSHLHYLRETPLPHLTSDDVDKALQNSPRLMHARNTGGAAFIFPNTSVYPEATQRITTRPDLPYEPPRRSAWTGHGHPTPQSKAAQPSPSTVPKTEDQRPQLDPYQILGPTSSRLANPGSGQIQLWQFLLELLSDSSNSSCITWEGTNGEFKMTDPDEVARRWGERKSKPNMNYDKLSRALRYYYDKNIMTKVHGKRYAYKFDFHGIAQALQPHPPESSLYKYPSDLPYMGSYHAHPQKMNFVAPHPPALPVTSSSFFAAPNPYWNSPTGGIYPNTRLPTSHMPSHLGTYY
# How it was run: as §1
# [4] = molecular target: ELF1 (Homo sapiens, UniProt P32519 1-619); conditions: protein: recombinant; tags: N-terminal GST; dsDNA, one strand shown
# Chain of ELF1 (P32519 whole entry): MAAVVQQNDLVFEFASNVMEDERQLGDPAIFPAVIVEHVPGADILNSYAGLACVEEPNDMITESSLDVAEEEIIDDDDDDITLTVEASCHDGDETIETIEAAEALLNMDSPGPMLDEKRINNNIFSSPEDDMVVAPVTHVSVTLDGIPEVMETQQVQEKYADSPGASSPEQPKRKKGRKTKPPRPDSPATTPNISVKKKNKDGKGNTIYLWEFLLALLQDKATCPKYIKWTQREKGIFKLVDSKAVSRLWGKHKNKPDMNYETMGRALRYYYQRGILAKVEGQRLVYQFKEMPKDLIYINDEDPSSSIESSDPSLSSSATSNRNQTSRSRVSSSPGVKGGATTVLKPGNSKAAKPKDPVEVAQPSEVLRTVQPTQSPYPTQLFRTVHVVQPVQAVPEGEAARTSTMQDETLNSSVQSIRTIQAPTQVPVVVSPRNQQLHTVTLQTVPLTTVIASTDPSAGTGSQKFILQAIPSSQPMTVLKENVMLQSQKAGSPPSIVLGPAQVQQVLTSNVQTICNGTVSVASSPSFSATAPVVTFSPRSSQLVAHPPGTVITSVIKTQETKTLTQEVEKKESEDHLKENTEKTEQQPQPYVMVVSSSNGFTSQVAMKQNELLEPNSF
# How it was run: as §1
# [5] = molecular target: T4, EHF (Homo sapiens, UniProt Q9NZC4 1-300); conditions: protein: recombinant; tags: N-terminal GST; dsDNA, one strand shown
# T4 sequence: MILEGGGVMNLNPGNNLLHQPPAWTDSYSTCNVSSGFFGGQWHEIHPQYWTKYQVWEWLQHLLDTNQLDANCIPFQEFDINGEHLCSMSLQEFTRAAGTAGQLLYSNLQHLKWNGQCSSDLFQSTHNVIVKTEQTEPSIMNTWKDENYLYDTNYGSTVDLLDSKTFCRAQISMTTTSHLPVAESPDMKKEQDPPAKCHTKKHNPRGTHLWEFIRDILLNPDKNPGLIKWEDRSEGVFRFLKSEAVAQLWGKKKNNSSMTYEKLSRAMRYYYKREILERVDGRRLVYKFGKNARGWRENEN
# How it was run: as §1
# [6] = molecular target: HSF1 (Homo sapiens, UniProt Q00613 1-529); conditions: protein: recombinant; tags: N-terminal GST; chain copies: 3; dsDNA, one strand shown
# Chain of HSF1 (Q00613 whole entry): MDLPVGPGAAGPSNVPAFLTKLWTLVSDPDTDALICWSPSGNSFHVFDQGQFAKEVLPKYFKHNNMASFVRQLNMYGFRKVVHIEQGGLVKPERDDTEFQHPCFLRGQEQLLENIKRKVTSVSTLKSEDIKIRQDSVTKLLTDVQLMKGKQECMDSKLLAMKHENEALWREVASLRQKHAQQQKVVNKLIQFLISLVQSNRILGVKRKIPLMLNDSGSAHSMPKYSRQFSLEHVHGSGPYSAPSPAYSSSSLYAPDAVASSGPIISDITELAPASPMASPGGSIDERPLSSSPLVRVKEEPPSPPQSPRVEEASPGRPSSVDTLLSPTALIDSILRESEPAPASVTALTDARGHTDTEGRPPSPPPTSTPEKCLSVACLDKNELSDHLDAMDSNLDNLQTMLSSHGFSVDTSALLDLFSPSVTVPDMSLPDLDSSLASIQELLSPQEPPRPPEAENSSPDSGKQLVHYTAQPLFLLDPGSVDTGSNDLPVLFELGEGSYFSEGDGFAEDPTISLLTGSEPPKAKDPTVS
# How it was run: as §1
# [7] = molecular target: T5, SPIC (Homo sapiens, UniProt Q8N5J4 1-248); conditions: protein: recombinant; tags: N-terminal GST; dsDNA, one strand shown
# T5 sequence: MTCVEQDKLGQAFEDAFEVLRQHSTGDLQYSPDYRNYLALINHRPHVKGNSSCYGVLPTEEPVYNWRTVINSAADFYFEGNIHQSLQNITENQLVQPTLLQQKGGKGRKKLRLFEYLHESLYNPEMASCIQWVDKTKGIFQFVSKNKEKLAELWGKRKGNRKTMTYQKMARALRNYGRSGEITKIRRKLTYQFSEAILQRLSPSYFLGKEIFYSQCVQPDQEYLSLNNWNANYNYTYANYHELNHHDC
# How it was run: as §1
# [8] = molecular target: CRX (Homo sapiens, UniProt O43186 1-299); conditions: protein: recombinant; tags: N-terminal GST; dsDNA, one strand shown
# Chain of CRX (O43186 whole entry): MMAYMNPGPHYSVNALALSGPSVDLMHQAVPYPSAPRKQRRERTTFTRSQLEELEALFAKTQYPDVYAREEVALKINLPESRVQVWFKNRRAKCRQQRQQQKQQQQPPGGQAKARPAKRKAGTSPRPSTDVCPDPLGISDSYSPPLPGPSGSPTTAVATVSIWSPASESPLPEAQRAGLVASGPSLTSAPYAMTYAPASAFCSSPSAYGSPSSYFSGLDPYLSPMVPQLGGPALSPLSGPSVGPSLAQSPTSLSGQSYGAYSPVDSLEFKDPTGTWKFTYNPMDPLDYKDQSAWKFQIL
# How it was run: as §1
# [9] = molecular target: T6, ERF (Homo sapiens, UniProt P50548 1-548); conditions: protein: recombinant; tags: N-terminal GST; dsDNA, one strand shown
# T6 sequence: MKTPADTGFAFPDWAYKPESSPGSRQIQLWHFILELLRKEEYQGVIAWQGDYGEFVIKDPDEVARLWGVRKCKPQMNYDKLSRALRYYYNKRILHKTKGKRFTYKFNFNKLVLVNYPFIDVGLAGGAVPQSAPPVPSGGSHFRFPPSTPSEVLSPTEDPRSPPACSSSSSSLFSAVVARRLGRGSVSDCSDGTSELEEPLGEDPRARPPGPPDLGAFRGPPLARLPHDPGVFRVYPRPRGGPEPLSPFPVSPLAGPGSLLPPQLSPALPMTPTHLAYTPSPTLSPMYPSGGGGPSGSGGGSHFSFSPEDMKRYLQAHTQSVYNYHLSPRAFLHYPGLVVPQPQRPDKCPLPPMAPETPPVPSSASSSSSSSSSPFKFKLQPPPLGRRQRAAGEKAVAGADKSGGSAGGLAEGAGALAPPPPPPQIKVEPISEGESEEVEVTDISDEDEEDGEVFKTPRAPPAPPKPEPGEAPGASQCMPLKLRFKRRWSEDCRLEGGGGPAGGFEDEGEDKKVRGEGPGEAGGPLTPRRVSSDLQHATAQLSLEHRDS
# How it was run: as §1
# [10] = molecular target: T7, ELK4 (Homo sapiens, UniProt P28324-2 1-405); conditions: protein: recombinant; tags: N-terminal GST; dsDNA, one strand shown
# T7 sequence: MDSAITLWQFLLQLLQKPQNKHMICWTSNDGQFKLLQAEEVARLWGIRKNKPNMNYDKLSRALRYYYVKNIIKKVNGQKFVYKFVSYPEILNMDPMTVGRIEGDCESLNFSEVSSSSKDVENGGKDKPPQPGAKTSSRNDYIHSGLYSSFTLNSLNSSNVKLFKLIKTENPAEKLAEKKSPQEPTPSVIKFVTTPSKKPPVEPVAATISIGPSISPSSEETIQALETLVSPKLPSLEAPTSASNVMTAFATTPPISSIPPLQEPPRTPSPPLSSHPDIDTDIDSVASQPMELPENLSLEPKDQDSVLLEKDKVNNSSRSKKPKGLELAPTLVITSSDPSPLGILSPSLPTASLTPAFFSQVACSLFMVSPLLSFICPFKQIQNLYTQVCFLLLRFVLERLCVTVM
# How it was run: as §1
# [11] = molecular target: T8, ETV2 (Homo sapiens, UniProt O00321 1-342); conditions: protein: recombinant; tags: N-terminal GST; dsDNA, one strand shown
# T8 sequence: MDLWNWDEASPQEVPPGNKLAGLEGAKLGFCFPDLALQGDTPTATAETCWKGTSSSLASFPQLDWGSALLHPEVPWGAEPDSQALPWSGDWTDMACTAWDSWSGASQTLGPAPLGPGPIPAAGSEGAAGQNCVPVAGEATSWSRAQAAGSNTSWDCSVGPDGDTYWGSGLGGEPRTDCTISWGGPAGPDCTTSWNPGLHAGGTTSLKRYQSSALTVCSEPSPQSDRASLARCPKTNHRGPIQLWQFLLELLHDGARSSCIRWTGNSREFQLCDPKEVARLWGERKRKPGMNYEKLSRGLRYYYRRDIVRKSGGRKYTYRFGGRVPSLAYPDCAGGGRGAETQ
# How it was run: as §1
Sequence,binding signal [1],binding signal [2],binding signal [3],binding signal [4],binding signal [5],binding signal [6],binding signal [7],binding signal [8],binding signal [9],binding signal [10],binding signal [11]
ACTAGA,"1.02 fold enrichment (6-mer frequency, TF over GST control)","1.01 fold enrichment (6-mer frequency, TF over GST control)","1 fold enrichment (6-mer frequency, TF over GST control)","1.02 fold enrichment (6-mer frequency, TF over GST control)","1.01 fold enrichment (6-mer frequency, TF over GST control)","2.1 fold enrichment (6-mer frequency, TF over GST control)","1.03 fold enrichment (6-mer frequency, TF over GST control)","1.16 fold enrichment (6-mer frequency, TF over GST control)","1.05 fold enrichment (6-mer frequency, TF over GST control)",,
GATGGA,,,,,,"1.1 fold enrichment (6-mer frequency, TF over GST control)","1.22 fold enrichment (6-mer frequency, TF over GST control)",,,"1.04 fold enrichment (6-mer frequency, TF over GST control)","1.02 fold enrichment (6-mer frequency, TF over GST control)"
